PubChem BioAssay (EPA / NIEHS)
Values joined by “and” are separate entries in the source; they are usually repeats but may differ in a detail not shown here. Equal values may be shown once. Some structures have more than one record in an assay (separate samples or runs), and their calls can disagree. Active and inactive are the calls of the source. How the source made its calls: active means hit-call score of the fitted dose curve at least 0.9, where 1 is the maximum; inactive means score below 0.9.

What was measured:
[1] = read-out: Vascular endothelial growth factor receptor 2 (Homo sapiens) (UniProt P35968); experiment: BSK_4H_VEGFRII: BioMAP Diversity Plus: 4H Assay for Vascular endothelial growth factor receptor 2 (VEGFR2) Biomarker Activity (AID 2283031); details: primary human endothelial cells (HUVEC); actives raise or lower the signal;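 on AC50: cell-surface VEGFR2 protein level quantified by ELISA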
Procedure, shortened: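 VEGFRII levels on human vascular endothelial primary cells were determined by ELISA at 24 hours post-dosing, with gain- or loss-of-signal fitted against DMSO controls.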

[2] = read-out: Human Leukocyte Antigen - DR isotype (HLADR), HLA-DRA (gene 3122); experiment: BSK_BE3C_HLADR: BioMAP Diversity Plus: BE3C Assay for Human Leukocyte Antigen - DR isotype (HLADR) Biomarker Activity (AID 2283032); details: primary human bronchial epithelial cells; actives raise or lower the signal
Procedure, shortened: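 Human primary bronchial epithelial cells (BE3C system) exposed to compound for 24 hours; cell-surface HLA-DR measured by ELISA, fitted bidirectionally relative to DMSO. Total protein by SRB in parallel cultures tracked cytotoxicity.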

[3] = read-out: Vascular cell adhesion molecule 1 (VCAM1), VCAM1 (gene 7412); experiment: BSK_4H_VCAM1: BioMAP Diversity Plus: 4H Assay for Vascular cell adhesion molecule 1 (VCAM1) Biomarker Activity (AID 2283033); details: primary human endothelial cells (HUVEC); actives raise or lower the signal
Procedure, shortened: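 Primary human umbilical vein endothelial cells, 4H stimulation system, treated for 24 h; cell-surface VCAM-1 quantified by ELISA. Bidirectional fitting against DMSO; cytotoxicity tracked by SRB total-protein staining in parallel cultures.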

[4] = read-out: Interferon-gamma inducible Protein 10 (IP10), CXCL10 (gene 3627); experiment: BSK_BE3C_IP10: BioMAP Diversity Plus: BE3C Assay for Interferon-gamma inducible Protein 10 (IP10) Biomarker Activity (AID 2283034); details: primary human bronchial epithelial cells; actives raise or lower the signal
Procedure, shortened: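 Primary human bronchial epithelial cells, with IP-10 measured by ELISA 24 hours after chemical dosing. Bidirectional fit against DMSO; cytotoxicity checked by SRB total protein staining in parallel cultures.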

[5] = read-out: Plasminogen activator inhibitor-1 (PAI1), SERPINE1 (gene 5054); experiment: BSK_BE3C_PAI1: BioMAP Diversity Plus: BE3C Assay for Plasminogen activator inhibitor-1 (PAI1) Biomarker Activity (AID 2283037); details: primary human bronchial epithelial cells; actives raise or lower the signal
Procedure, shortened: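 Primary human bronchial epithelial cells (BE3C system) exposed 24 h; PAI-1 quantified by ELISA. Parallel sulforhodamine B staining of total protein flags cytotoxicity. Bidirectional fit versus DMSO.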

[6] = read-out: urokinase plasminogen activator (uPA), PLAU (gene 5328); experiment: BSK_BE3C_uPA: BioMAP Diversity Plus: BE3C Assay for urokinase plasminogen activator (uPA) Biomarker Activity (AID 2283038); details: primary human bronchial epithelial cells; actives raise or lower the signal
Procedure, shortened: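 Measured by ELISA: uPA from human primary bronchial epithelial cells 24 h after chemical treatment. Values derive from bidirectional curve fitting with DMSO serving as negative control. Total protein by SRB staining in parallel wells flagged overt cytotoxicity.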

[7] = read-out: Urokinase-type plasminogen activator receptor (uPAR), PLAUR (gene 5329); experiment: BSK_BE3C_uPAR: BioMAP Diversity Plus: BE3C Assay for Urokinase-type plasminogen activator receptor (uPAR) Biomarker Activity (AID 2283039); details: primary human bronchial epithelial cells; actives raise or lower the signal
Procedure, shortened: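 Primary human bronchial epithelial cells dosed for 24 h; uPAR quantified by ELISA with bidirectional fitting against DMSO. Overt cytotoxicity assessed in parallel cultures by SRB total-protein staining (0.1% SRB, 560 nm).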

[8] = read-out: Interleukin-6 (IL6), IL6 (gene 3569); experiment: BSK_CASM3C_IL6: BioMAP Diversity Plus: CASM3C Assay for Interleukin-6 (IL6) Biomarker Activity for (AID 2283040); details: primary human coronary artery smooth muscle cells; actives raise or lower the signal
[9] = read-out: Transforming growth factor beta 1 (TGFb1), TGFB1 (gene 7040); experiment: BSK_BE3C_TGFb1: BioMAP Diversity Plus: BE3C Assay for Transforming growth factor beta 1 (TGFb1) Biomarker Activity (AID 2283036); details: primary human bronchial epithelial cells; actives raise or lower the signal
Procedure, shortened: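 Primary human bronchial epithelial cells dosed with chemical; TGF-b1 measured by ELISA 24 h after dosing. Bidirectional curve fitting against DMSO negative control; SRB total-protein staining in parallel cultures gauged cytotoxicity.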

Measured: AC50

OCC(F)(OC(F)(F)C(F)(OC(F)(F)C(F)(F)C(F)(F)F)C(F)(F)F)C(F)(F)F (stereo not given)
active: [2] 5.06 µM | [3] 2.41 µM | [4] 4.78 µM
inactive: [1] | [2] | [3] | [4] | [5] | [6] | [7] | [8]

CCC(=O)OCC=Cc1ccccc1
inactive: all assays above

NC(=O)c1c(Cl)cccc1Cl
inactive: all assays above

O=C(O)C(F)(F)C(F)(F)C(F)(F)C(F)(F)C(F)(F)C(F)(F)C(F)(F)C(F)F
active: [2] 12.5 µM and 3.23 µM | [4] 30 µM and 38.3 µM
not listed: [9]
inactive: all other assays above

C=C(F)C(=O)OC(C(F)(F)F)C(F)(F)F
not listed: [9]
inactive: all other assays above

O=S1(=O)CC(Cl)(Cl)C(Cl)(Cl)C1
active: [2] 0.96 µM | [3] 0.582 µM | [4] 1.07 µM | [9] 0.582 µM | [5] 1.61 µM | [6] 1.08 µM | [7] 1.66 µM | [8] 1.44 µM
inactive: [1]

CCCO[Si](OCCC)(OCCC)OCCC
not listed: [9]
inactive: all other assays above

C#C[C@]1(O)CC[C@H]2[C@@H]3CCc4cc(O)ccc4[C@H]3CC[C@@]21C
inactive: all assays above

CC(=O)OCC=C(C)CCC=C(C)CCC=C(C)C
active: [2] 3.97 µM | [4] 8.81 µM | [5] 0.016 µM
inactive: all other assays above

C=CC(=O)OCC(CO)(COC(=O)C=C)COC(=O)C=C
inactive: [5]
active: [1] 0.661 µM | [2] 0.336 µM | [3] 0.302 µM | [4] 0.818 µM | [9] 1.4 µM | [6] 0.631 µM | [7] 2.72 µM | [8] 0.835 µM

CCCCCCCCCCCCS
active: [2] 20 µM | [3] 11.2 µM | [4] 20 µM
inactive: all other assays above

CCOC(=O)C=Cc1ccccc1
inactive: all assays above

CC(C)Cc1ccc(C(C)C(=O)O)cc1 (stereo not given)
active: [8] 5.55 µM
inactive: all other assays above

CC(=O)OC(C)(C)C1CC=C(C)CC1 (stereo not given)
active: [1] 31.6 µM | [2] 35.4 µM | [3] 35 µM | [4] 31.5 µM
inactive: all other assays above

c1ccc(OCCOc2ccccc2)cc1
not listed: [9]
inactive: all other assays above

CCCCN(CCO)CCO
not listed: [9]
inactive: all other assays above

C[C@]12CC[C@@H]3c4ccc(O)cc4CC[C@H]3[C@@H]1CC[C@@H]2O
inactive: all assays above

CCn1cc(C(=O)O)c(=O)c2ccc(C)nc21
not listed: [9]
inactive: all other assays above

C=C(C)C(=O)OCCC(F)(F)C(F)(F)C(F)(F)C(F)(F)C(F)(F)C(F)(F)C(F)(F)C(F)(F)F
not listed: [9]
inactive: all other assays above

O=S(=O)(O)C(F)(F)C(F)(F)OC(F)(F)C(F)(F)F
not listed: [9]
inactive: all other assays above

O=C(O)C(F)(F)OC(F)(F)C(F)(F)OC(F)(F)C(F)(F)C(F)(F)C(F)(F)F
active: [2] 21.2 µM and 13.3 µM | [4] 46.8 µM and 41.4 µM
not listed: [9]
inactive: all other assays above

CC1=CC(C)C(C=O)C(C)C1 (stereo not given) (tested in a mixture with another compound)
inactive: all assays above

CCCCCCCC1CCCC1=O (stereo not given)
inactive: [1] | [7]
active: [2] 30.7 µM | [3] 31.5 µM | [4] 33.5 µM | [9] 36.6 µM | [5] 36.6 µM | [6] 32.4 µM | [8] 31 µM
